PubChem BioAssay (NCI)
The panel holds about 79,000 compounds, 15% with a hit somewhere; the sample as a whole holds those more often. Activity calls are given as the source filed them. No stated cut-off is given here; in the data, active means growth inhibition above about 70%; inactive means the rest.

Experiments:
[1] = NCI Yeast Anticancer Drug Screen. Data for the rad52 strain (AID 147);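 further: 0% = growth of vehicle-treated control cultures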; conditions: S. cerevisiae rad52 mutant growth inhibition, hits give high values
In short: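 Genetically altered yeast (DNA damage repair defect) treated with compound; inhibition calculated relative to vehicle.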

[2] = NCI Yeast Anticancer Drug Screen. Data for the wt1 strain (AID 149);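 further: 0% = growth of vehicle-treated wt1 cultures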; conditions: S. cerevisiae wt1 strain (SPY 50644) growth inhibition, hits give high values
In short: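 Compounds are added to wt1 yeast cultures. Growth is then measured. Inhibition is expressed relative to vehicle-treated controls.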

[3] = NCI Yeast Anticancer Drug Screen. Data for the rad50EPP+ strain (AID 151);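 further: 0% = growth of vehicle-treated control cultures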; conditions: S. cerevisiae rad50 mutant strain, hits give high values
In short: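 Strain rad50EPP+; compound exposure; % growth inhibition vs vehicle.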

[4] = NCI Yeast Anticancer Drug Screen. Data for the mgt1 strain (AID 153); conditions: S. cerevisiae mgt1 mutant growth inhibition, hits give high values
In short: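 Read-out: yeast growth inhibition vs vehicle control. Strain mgt1, drawn from a panel altered in DNA damage repair or cell cycle control.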

[5] = NCI Yeast Anticancer Drug Screen. Data for the rad50 strain (AID 155);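 further: 0% = growth of vehicle-only cultures of the same strain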; conditions: S. cerevisiae rad50 strain growth inhibition, hits give high values
In short: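 Inhibition values express reduced yeast growth in compound-treated cultures relative to vehicle-treated controls.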

[6] = NCI Yeast Anticancer Drug Screen. Data for the mec2-1 strain (AID 157); conditions: S. cerevisiae mec2-1 strain, hits give high values
In short: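 Cells of the genetically defined mec2-1 yeast strain are incubated with test compound. Inhibition of growth is calculated against vehicle-treated controls.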

[7] = NCI Yeast Anticancer Drug Screen. Data for the rad14 strain (AID 159);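 further: 0% = growth of vehicle-treated control cultures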; conditions: S. cerevisiae rad14 strain growth inhibition, hits give high values
In short: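 A mutant yeast strain defective in DNA damage repair is treated with compound; inhibition of its growth is scored against untreated, vehicle-exposed cultures.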

[8] = NCI Yeast Anticancer Drug Screen. Data for the sgs1 mgt1 strain (AID 161);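 further: 0% = growth of cultures given vehicle only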; conditions: S. cerevisiae sgs1 mgt1 strain, hits give high values
In short: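 Genetically altered yeast, compound exposure, growth inhibition relative to vehicle.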

[9] = NCI Yeast Anticancer Drug Screen. Data for the CLN2oe strain (AID 163);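 further: 0% = growth of vehicle-only control cultures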; conditions: S. cerevisiae CLN2oe strain, hits give high values
In short: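 Strain altered in cell-cycle control, incubated with compound; growth compared to solvent-treated controls.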

[10] = NCI Yeast Anticancer Drug Screen. Data for the cln2 rad14 strain (AID 165);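 further: 0% = growth equal to vehicle treated cultures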; conditions: S. cerevisiae cln2 rad14 strain, hits give high values
In short: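 The screen exposed genetically defined yeast (cln2 rad14) to test compounds and scored growth inhibition relative to vehicle-treated controls.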

[11] = NCI Yeast Anticancer Drug Screen. Data for the bub3 strain (AID 167); conditions: S. cerevisiae bub3 mutant strain, hits give high values
In short: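 Steps: expose the mutant yeast strain to compound; grow alongside vehicle-treated cultures; measure growth; express inhibition against the vehicle cultures.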

[12] = NCI Yeast Anticancer Drug Screen. Data for the wt2 strain (AID 169);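 further: 0% = growth of vehicle-treated yeast cultures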; conditions: S. cerevisiae wt2 strain growth inhibition, hits give high values
In short: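 Steps: yeast strain treated with compound; growth recorded; inhibition calculated relative to cultures given vehicle alone.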

[13] = NCI Yeast Anticancer Drug Screen. Data for the mlh1 strain (AID 171);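 further: 0% = growth of vehicle-treated control cultures of the same strain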; conditions: S. cerevisiae mlh1 strain growth inhibition, hits give high values
In short: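 Yeast screen: mutant strain plus compound, growth scored against vehicle control wells.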

[14] = NCI Yeast Anticancer Drug Screen. Data for the sgs1 strain (AID 173);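 further: 0% = growth of vehicle-only control cultures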; conditions: S. cerevisiae sgs1 mutant, hits give high values
In short: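 Inhibition of yeast growth served as the measure. The mutant strain was treated with each compound, and growth was normalised to cultures receiving vehicle alone.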

[15] = NCI Yeast Anticancer Drug Screen. Data for the mlh1 rad18 strain (AID 175); conditions: S. cerevisiae mlh1 rad18 strain growth inhibition, hits give high values
In short: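 Compound-treated yeast growth, normalised to vehicle controls. Strain bears defined DNA repair mutations.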

[16] = at 5.0 µM (retest, dose inferred, filed as 0.5)
[17] = at 50.0 µM (retest, dose inferred, filed as 5.0)

Measured: growth inhibition

C=C(C(=C)n1nnc(C(=O)OC)c1C(=O)OC)n1nnc(C(=O)OC)c1C(=O)OC
inactive: [1]; at 1.2 µM 0% | [1]; at 3.7 µM 2% | [1]; at 11.0 µM 3% | [1]; at 33.0 µM 0% | [1]; at 100.0 µM 0% | [2]; at 1.2 µM -1% | [2]; at 3.7 µM 0% | [2]; at 11.0 µM 1% | [2]; at 33.0 µM 0% | [2]; at 100.0 µM 1% | [3]; at 1.2 µM 0% | [3]; at 3.7 µM -1% | [3]; at 11.0 µM -1% | [3]; at 33.0 µM -2% | [3]; at 100.0 µM 0% | [4]; at 1.2 µM 0% | [4]; at 3.7 µM 5% | [4]; at 11.0 µM 0% | [4]; at 33.0 µM -1% | [4]; at 100.0 µM -3% | [5]; at 1.2 µM 0% | [5]; at 3.7 µM 1% | [5]; [16] 3% | [5]; at 11.0 µM 0% | [5]; at 33.0 µM 0% | [5]; [17] 2% | [5]; at 50.0 µM 27.1% | [5]; at 100.0 µM -2% | [6]; at 1.2 µM -5% | [6]; at 3.7 µM -5% | [6]; [16] -1% | [6]; at 11.0 µM -3% | [6]; at 33.0 µM -2% | [6]; [17] -1% | [6]; at 50.0 µM 51.9% | [6]; at 100.0 µM -5% | [7]; at 1.2 µM 1% | [7]; at 3.7 µM 3% | [7]; at 11.0 µM 3% | [7]; at 33.0 µM 3% | [7]; at 100.0 µM 1% | [8]; [16] 10% | [8]; [17] -3% | [8]; at 50.0 µM 51% | [9]; at 1.2 µM -2% | [9]; at 3.7 µM -1% | [9]; at 11.0 µM -4% | [9]; at 33.0 µM 0% | [9]; at 100.0 µM -4% | [10]; [16] -3% | [10]; [17] -2% | [10]; at 50.0 µM 53.2% | [11]; at 1.2 µM -1% | [11]; at 3.7 µM -3% | [11]; [16] 2% | [11]; at 11.0 µM -3% | [11]; at 33.0 µM -5% | [11]; [17] 2% | [11]; at 50.0 µM 66.4% | [11]; at 100.0 µM -4% | [12]; at 1.2 µM -1% | [12]; at 3.7 µM -1% | [12]; at 11.0 µM 1% | [12]; at 33.0 µM -1% | [12]; at 100.0 µM 0% | [13]; at 1.2 µM -1% | [13]; at 3.7 µM -2% | [13]; at 11.0 µM 0% | [13]; at 33.0 µM 0% | [13]; at 100.0 µM 0% | [14]; at 1.2 µM 0% | [14]; at 3.7 µM -1% | [14]; at 11.0 µM -2% | [14]; at 33.0 µM 0% | [14]; at 100.0 µM 0% | [15]; [16] -2% | [15]; [17] 48% | [15]; at 50.0 µM 59.5%
